# Data published in the supplement of paper PMC9135407.
# Values joined by “and” are separate entries in the source; they are usually repeats but may differ in a detail not shown here. Equal values may be shown once. Where a name gives a salt, the structure may show the parent alone. The whole screen tested about 5,800 compounds, of which about 620 (11%) showed activity. Shown is part of a subset that was picked to be rich in actives. A number with no mark means an inactive call.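 How the source made its calls: active = score above a cut-off or among the top three wells of a plate; in these data no inactive exceeds 0.85.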
# Tested on: primary human hepatic stellate cells (donor 1)
# Test: scaled lipid accumulation score (0 = DMSO-like, 1 = nortriptyline-like); higher = stronger HSC inactivation (lipid re-accumulation), active = hit call of the paper
# Conditions: 48 h
# [1] = library stock concentration: 10 mM
# [2] = library stock concentration: 3.33 mM
# [3] = library stock concentration: 1 mM
compound,measurement,setting,value
Nc1cc(N2CCCCC2)nc(N)[n+]1OS(=O)(=O)[O-] [Minoxidil sulfate],scaled lipid accumulation score,library stock concentration: 17.3 mM,≤ -0.021
C=CCCCCCCCCC(=O)O [Undecylenic acid],scaled lipid accumulation score,library stock concentration: 10.9 mM,≤ 0
O=S(=O)(c1cccc2cnccc12)N1CCCNCC1 [Fasudil],scaled lipid accumulation score,library stock concentration: 6.9 mM,≤ -0.006
O=S(=O)(c1cccc2c(I)cccc12)N1CCCNCC1 [listing 1 of 2 here],scaled lipid accumulation score,[1],0.931 (active)
O=S(=O)(c1cccc2cnccc12)N1CCCNCC1 [Fasudil (HA-1077) HCl],scaled lipid accumulation score,[2],≤ 0
same,scaled lipid accumulation score,[1],0.14
"O=S(=O)(c1cccc2c(I)cccc12)N1CCCNCC1 [ML-7, Hydrochloride]",scaled lipid accumulation score,[2],0.25
O=S(=O)(c1cccc2cnccc12)N1CCCNCC1,scaled lipid accumulation score,[1],0.257
O=S(=O)(c1cccc2c(Cl)cccc12)N1CCCNCC1 [listing 1 of 2 here],scaled lipid accumulation score,library stock concentration: 15.4 mM,0.912 (active)
O=c1[nH]ccc2c(S(=O)(=O)N3CCCNCC3)cccc12 [HA 1100 hydrochloride],scaled lipid accumulation score,[1],≤ -0.001
CC1CN(S(=O)(=O)c2cccc3cnccc23)CCN1 (configuration not stated),scaled lipid accumulation score,[1],0.164
O=S(=O)(c1cccc2cnccc12)N1CCNCC1,scaled lipid accumulation score,[1],0.248
O=S(=O)(c1cccc2c(I)cccc12)N1CCCNCC1 [listing 2 of 2 here],scaled lipid accumulation score,library stock concentration: 80 uM,≤ -0.001
same,scaled lipid accumulation score,library stock concentration: 400 uM,≤ -0.001
same,scaled lipid accumulation score,library stock concentration: 2 mM,0.204
O=S(=O)(c1cccc2c(Cl)cccc12)N1CCCNCC1 [listing 2 of 2 here],scaled lipid accumulation score,[1],1.02 (active)
O=S(=O)(c1cccc2cnccc12)N1CCCNCC1 [Fasudil hydrochloride],scaled lipid accumulation score,[1],0.07
NCCNS(=O)(=O)c1cccc2c(Cl)cccc12 [A3 hydrochloride],scaled lipid accumulation score,[1],≤ 0
COCCOc1cc2nc[nH]c(=O)c2cc1OCCOC,scaled lipid accumulation score,[1],0.018
CCCCC[C@H](O)/C=C/[C@H]1C=CC(=O)[C@@H]1CCCCCCC(=O)O [Prostaglandin A1],scaled lipid accumulation score,[3],0.022 and 0.047
Nc1nc2c([nH]c(=O)n2[C@H]2C[C@H](O)[C@@H](CO)O2)c(=O)[nH]1 [8-hydroxy-2'-deoxy Guanosine],scaled lipid accumulation score,[3],≤ 0
C[C@@H]1CC(=O)NN=C1c1ccc(NN=C(C#N)C#N)cc1 [Levosimendan],scaled lipid accumulation score,[2],≤ 0
same,scaled lipid accumulation score,[1],≤ 0
C[C@@H]1CC(=O)NN=C1c1ccc(NN=C(C#N)C#N)cc1,scaled lipid accumulation score,[1],0.073
Cc1ccccc1/C=C/C1=NCCN1 [Metrazoline oxalate],scaled lipid accumulation score,[1],0.381
"CCCCCC(=O)/C=C/C=C\CCCCCCCC(=O)O [13-Keto-octadeca-9Z,11E-dienoic acid]",scaled lipid accumulation score,library stock concentration: 100 uM,0.012
"O=Cc1c2[nH]c3ccccc3c2cc2[nH]c3ccccc3c12 [6-Formylindolo [3,2-B] carbazole]",scaled lipid accumulation score,[3],≤ -0.02
NC(C(=O)O)c1ccc(C(=O)O)c(C(=O)O)c1 (configuration not stated),scaled lipid accumulation score,[1],≤ -0.006
CN(C)c1cc2c(Nc3ccc4c(cnn4Cc4ccccc4)c3)ncnc2cn1,scaled lipid accumulation score,[1],0.524
Cc1c(NC(=O)OC[C@@H]2COCCN2)cn2ncnc(Nc3ccc4c(cnn4Cc4cccc(F)c4)c3)c12.Cl,scaled lipid accumulation score,[2],1.15 (active)
same,scaled lipid accumulation score,[1],1.2 (active)
Cc1nc2ccc(NC(=O)Nc3ccnc4cccnc34)cc2o1,scaled lipid accumulation score,[1],≤ -0.006
